The results in this text go back to PubChem BioAssay AID2267 (National Center for Advancing Translational Sciences (NCATS), 2010).

The list shows a part of the results. Inconclusive results are not listed. Calls of active or inactive are those of the source. Calls follow the shape of the dose curve; as a rule, active = well fitted inhibition curve with a large enough effect; inconclusive = small, poorly fitted or top-dose-only effect, or effect the other way; inactive = flat fitted curve, though single readings scatter.

Sequence of Pyruvate kinase PKM (Homo sapiens) (P14618 whole entry, looked up, canonical isoform): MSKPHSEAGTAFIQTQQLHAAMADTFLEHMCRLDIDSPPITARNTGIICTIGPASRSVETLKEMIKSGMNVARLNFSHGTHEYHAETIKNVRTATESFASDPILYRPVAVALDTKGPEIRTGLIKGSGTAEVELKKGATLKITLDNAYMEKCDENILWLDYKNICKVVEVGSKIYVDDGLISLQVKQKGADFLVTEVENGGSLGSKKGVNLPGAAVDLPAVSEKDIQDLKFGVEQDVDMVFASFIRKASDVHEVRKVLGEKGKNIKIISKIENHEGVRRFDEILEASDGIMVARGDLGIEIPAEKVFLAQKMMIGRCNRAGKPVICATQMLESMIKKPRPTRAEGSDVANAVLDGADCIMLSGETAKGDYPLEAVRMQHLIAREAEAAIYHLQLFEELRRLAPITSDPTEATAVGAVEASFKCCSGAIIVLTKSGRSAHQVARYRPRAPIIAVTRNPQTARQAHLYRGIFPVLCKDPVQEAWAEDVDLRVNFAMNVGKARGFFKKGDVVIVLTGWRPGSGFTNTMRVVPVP

The assay has as its target Pyruvate kinase PKM (Homo sapiens) (UniProt P14618). Briefly: Secondary assay for Inhibitors of Human Pyruvate Kinase M2 isoform. As to conditions: purified hPK-M2, LDH-coupled NADH fluorescence kinetic. An excerpt: NIH Chemical Genomics Center [NCGC] Matthew G. Vander Heiden, M.D., Ph.D. [Harvard Medical School, 77 Avenue Louis Pasteur, Boston, MA 02115] MLPCN Grant: 1 R03 MH085679-01 NCGC Assay Overview: Human pyruvate kinase muscle 2 (hPK-M2)enzyme was supplied as a highly purified (>95% pure) preparation from Harvard Medical School and a secondary assay was used to evaluate compounds. This assay couples the formation of pyruvate from hPK-M2 using lactate dehydrogenase (LDH) and NADH. The depletion of NADH is followed in a fluorescent-based kinetic assay that follows the formation of pyruvate to lactate, as catalyzed LDH (described by Hannaert et al., 2002)1 Pyruvate kinase substrates, PEP and ADP, were present in the assay at 0.1 mM and 4 mM respectively. In this kinetic assay initial rates were determined by following the fluorescence of NADH depletion.
NCGC Assay Protocol Summary: Three uL of substrate mix (final concentration, 50 mM Tris-Cl pH 8.0, 200 mM KCl, 15 mM MgCl2, 0.1 mM PEP, 4.0 mM ADP, and 0.2 mM NADH) was dispensed into black-solid 1536 well plates. 23 nL of compounds were delivered by a pin tool and 1 uL of enzyme mix (final concentrations, 10 nM hPK-M2 and 1 uM of LDH) was added. Plates were immediately placed in ViewLux (Perkin Elmer) and NADH fluorescence was determined at 30 second exposure intervals for between 3 and 6 minutes. Data were normalized to the basal signal.
Take `Cc1ccc(-c2nc3ccccn3c2Nc2ccc(F)cc2)o1`: the Potency is 7.3 µM (active).
